The text below walks through data of PubChem BioAssay (NCI).

Common to all, as to experiment: NCI-60 one-dose screen, 48 h (100 = growth as untreated, 0 = no growth, -100 = all killed)
In one experiment the test system is RPMI-8226 leukemia. The conditions noted are these: 10 µM.
The subject of a further experiment is OVCAR-8 ovarian. The conditions noted are these: 10 µM.
In another experiment the test system is OVCAR-5 ovarian. The conditions noted are these: 10 µM.
The next experiment has as its system OVCAR-4 ovarian. The conditions noted are these: 10 µM.
Another experiment relates to SK-OV-3 ovarian. To be noted: 10 µM.
In a further experiment the test system is IGROV1 ovarian. The conditions noted are these: 10 µM.
The test system of a further experiment is OVCAR-3 ovarian. The conditions noted are these: 10 µM.
The subject of another experiment is HS 578T breast. The conditions noted are these: 10 µM.
For the next experiment, the system named is NCI/ADR-RES ovarian. To be noted: 10 µM.
In the next experiment the test system is T-47D breast. The conditions noted are these: 10 µM.
Another experiment deals with BT-549 breast. To be noted: 10 µM.
The test system of another experiment is MDA-MB-435 melanoma. To be noted: 10 µM.
The subject of the next experiment is SW-620 colon. The conditions noted are these: 10 µM.
A further experiment deals with MCF7 breast.
For a further experiment, the system named is HCT-116 colon. The conditions noted are these: 10 µM.
A further experiment concerns HCC-2998 colon. The conditions noted are these: 10 µM.
A further experiment concerns KM12 colon. To be noted: 10 µM.
A further experiment has as its system SR leukemia. The conditions noted are these: 10 µM.

Each structure is given as a SMILES string. Several values for one entry are separate records, joined by “and”; a condition that tells them apart may be missing. Equal values may be shown once. Compounds without any hit were thinned out: in the full panel of roughly 83,000, 20% have a hit.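 Testing used 96-well plates and a 48-hour single-concentration exposure. Example: -40 means 40% of the starting cells died.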 Unmarked numbers belong to inactive results. Activity calls are given as the source filed them. Rule for the calls: active = growth percent below 10; inactive = the rest.

As for `O=c1c2ccccc2c(Br)c(Br)c2ccccc12`, the growth is 88.5% in the experiment with RPMI-8226 leukemia; 96.6% in the experiment on OVCAR-8 ovarian; 113% in the experiment with OVCAR-5 ovarian; 82.1% with OVCAR-4 ovarian; 109% with SK-OV-3 ovarian; 91.4% in the experiment on IGROV1 ovarian. Besides, the growth is 108% in the experiment with OVCAR-3 ovarian; 107% in the experiment with HS 578T breast; 60.5% with NCI/ADR-RES ovarian; 53.5% in the experiment on T-47D breast; 82.4% with BT-549 breast; 77.6% in the experiment on MDA-MB-435 melanoma. Also, the growth was 29.8% in the experiment with SW-620 colon; 101% with MCF7 breast (10 µM unless noted); 17.8% in the experiment on HCT-116 colon; 103% in the experiment on HCC-2998 colon; 105% with KM12 colon.

For `O=C(NCCNC(=O)c1ccc(Cl)cc1Cl)c1ccc(Cl)cc1Cl`, the growth is 97.8% with RPMI-8226 leukemia; 94.7% in the experiment with OVCAR-8 ovarian; 119% in the experiment with OVCAR-5 ovarian; 104% with OVCAR-4 ovarian; 98.7% in the experiment with SK-OV-3 ovarian; 100% in the experiment on IGROV1 ovarian. In addition, the growth in the experiment with OVCAR-3 ovarian was 111%; with HS 578T breast it was 107%; in the experiment on NCI/ADR-RES ovarian it was 97.6%; with T-47D breast, 99.3%; with BT-549 breast, 111%; in the experiment on MDA-MB-435 melanoma it was 106%. For the same molecule, the growth is 113% in the experiment with SW-620 colon; 102% with MCF7 breast (10 µM unless noted); 104% with HCT-116 colon; 100% with HCC-2998 colon; 105% in the experiment with KM12 colon.

`CCOC(=O)/C(=C/c1ccc(OC)cc1)N(CC)CC`: the growth is 102% in the experiment with RPMI-8226 leukemia; 99.9% with OVCAR-8 ovarian; 113% in the experiment on OVCAR-5 ovarian; 116% in the experiment on OVCAR-4 ovarian; 116% in the experiment on SK-OV-3 ovarian; 106% in the experiment on IGROV1 ovarian. In addition, the growth in the experiment with OVCAR-3 ovarian is 106%; with HS 578T breast it was 93.7%; in the experiment on NCI/ADR-RES ovarian, 107%; in the experiment on T-47D breast, 92.6%; in the experiment on BT-549 breast, 108%; with MDA-MB-435 melanoma, 110%. Moreover, the growth in the experiment on SW-620 colon was 103%; with MCF7 breast (10 µM unless noted), 103%; with HCT-116 colon it was 101%; with HCC-2998 colon, 111%; in the experiment on KM12 colon, 104%.

For `COc1ccc(/C(C#N)=C2C=C/C(=N/O)c3ccccc3\2)cc1`, the growth with RPMI-8226 leukemia was 32.1%; in the experiment on OVCAR-8 ovarian, 18.9%; with OVCAR-5 ovarian, 27.3%; in the experiment with OVCAR-4 ovarian, 35.8%; in the experiment with SK-OV-3 ovarian, -6.21% (active); in the experiment with IGROV1 ovarian it was 22.3%. Further, the growth was 1.6% (active) in the experiment on OVCAR-3 ovarian; 35.1% in the experiment with HS 578T breast; 15.9% in the experiment on NCI/ADR-RES ovarian; 64.8% in the experiment with T-47D breast; 31% with BT-549 breast; -57% (active) in the experiment on MDA-MB-435 melanoma. In addition, the growth is 20.1% with SW-620 colon; 13.1% in the experiment with MCF7 breast (10 µM unless noted); 5.12% (active) with HCT-116 colon; -11.4% (active) in the experiment with HCC-2998 colon; 3.23% (active) in the experiment on KM12 colon.

Consider `CC(=O)OCC1=CC2OC(=O)C3=COC(OC4OC(CO)C(O)C(O)C4O)C1C32` (configuration not stated), for which the growth in the experiment with SR leukemia is 120%; in the experiment with OVCAR-5 ovarian, 111%; in the experiment on OVCAR-4 ovarian, 129%; in the experiment on SK-OV-3 ovarian, 108%; in the experiment on IGROV1 ovarian it was 71.3%; in the experiment with OVCAR-3 ovarian, 112%. Moreover, the growth was 32.9% in the experiment on NCI/ADR-RES ovarian; 105% in the experiment with T-47D breast; 110% in the experiment with BT-549 breast; 109% in the experiment with MDA-MB-435 melanoma; 111% in the experiment with SW-620 colon; 96.7% with MCF7 breast (10 µM). In addition, the growth with MCF7 breast (100 µM) is 78% and 90.4%; in the experiment with HCT-116 colon, 123%; with HCC-2998 colon, 300%; with KM12 colon, 107%.

Consider `C=CC(O)CCC` (configuration not stated), for which the growth was 103% with RPMI-8226 leukemia; 101% in the experiment with OVCAR-8 ovarian; 103% with OVCAR-5 ovarian; 95.6% in the experiment on OVCAR-4 ovarian; 108% with SK-OV-3 ovarian; 121% in the experiment on IGROV1 ovarian. In addition, the growth with OVCAR-3 ovarian was 113%; with HS 578T breast, 110%; in the experiment with NCI/ADR-RES ovarian, 103%; in the experiment on T-47D breast, 113%; with BT-549 breast, 112%; with MDA-MB-435 melanoma, 90.4%. The growth was 101% in the experiment with SW-620 colon; 95.3% in the experiment on MCF7 breast (10 µM unless noted); 112% with HCT-116 colon; 113% with HCC-2998 colon; 109% with KM12 colon.

Turning to `O=C(NC1CCCCC1)OCc1c(COC(=O)NC2CCCCC2)c(-c2ccc(Cl)c(Cl)c2)n2c1CCC2`, the growth in the experiment on RPMI-8226 leukemia was 40%; with OVCAR-8 ovarian it was 35%; in the experiment with OVCAR-5 ovarian, 19%; with OVCAR-4 ovarian it was 11.5%; with SK-OV-3 ovarian it was 12.4%; with IGROV1 ovarian, -42.4% (active). In addition, the growth was 31.2% with OVCAR-3 ovarian; 39.7% in the experiment with HS 578T breast; 25.2% with NCI/ADR-RES ovarian; 20.8% in the experiment with T-47D breast; 53.7% in the experiment on BT-549 breast; 56.3% in the experiment on MDA-MB-435 melanoma. The growth is 32.6% with SW-620 colon; 27.4% in the experiment with MCF7 breast (10 µM unless noted); 15.5% in the experiment with HCT-116 colon; 30.5% with HCC-2998 colon; 56.3% with KM12 colon.

Turning to `S=c1[nH]ccn1-c1ccccc1Cl`, the growth in the experiment on RPMI-8226 leukemia is 95.6%; with OVCAR-8 ovarian it was 105%; in the experiment on OVCAR-5 ovarian it was 114%; with OVCAR-4 ovarian it was 103%; in the experiment with SK-OV-3 ovarian, 111%; in the experiment with IGROV1 ovarian, 108%. Also, the growth with OVCAR-3 ovarian was 98.2%; in the experiment on HS 578T breast, 142%; in the experiment with NCI/ADR-RES ovarian it was 115%; in the experiment on T-47D breast, 107%; in the experiment on BT-549 breast, 117%; with MDA-MB-435 melanoma it was 108%. Moreover, the growth is 111% in the experiment on SW-620 colon; 99.5% with MCF7 breast (10 µM unless noted); 107% in the experiment on HCT-116 colon; 113% with HCC-2998 colon; 104% in the experiment with KM12 colon.

As to `O=C(CC(=O)c1ccccc1O)c1ccccc1`, the growth with RPMI-8226 leukemia is 87.6%; in the experiment with OVCAR-8 ovarian, 73%; with OVCAR-5 ovarian, 101%; with OVCAR-4 ovarian, 90.6%; with SK-OV-3 ovarian, 98.9%; in the experiment with IGROV1 ovarian it was 98.3%. For the same molecule, the growth was 90.9% with OVCAR-3 ovarian; 106% with HS 578T breast; 64.4% in the experiment with NCI/ADR-RES ovarian; 79.7% in the experiment with T-47D breast; 77.5% in the experiment with BT-549 breast; 102% in the experiment on MDA-MB-435 melanoma. The growth in the experiment with SW-620 colon is 86.4%; in the experiment on MCF7 breast (10 µM unless noted), 76.4%; in the experiment on HCT-116 colon it was 76.6%; with HCC-2998 colon it was 107%; with KM12 colon, 92.8%.
